# Source: PubChem (Paczesny and Yang Labs, IUPUI and University of Michigan)
# ST2 IL33 inh: blocks human ST2 binding to IL-33 | Q01638 | AlphaLISA ST2-Fc/biotin-IL-33 interaction, 1 h | inhibition, % for hits at 17 µM | 78,000 tested, 2.3% active | AID 1259354; in the data active means inhibition above about 30%
# Target sequence (Q01638 whole entry, looked up): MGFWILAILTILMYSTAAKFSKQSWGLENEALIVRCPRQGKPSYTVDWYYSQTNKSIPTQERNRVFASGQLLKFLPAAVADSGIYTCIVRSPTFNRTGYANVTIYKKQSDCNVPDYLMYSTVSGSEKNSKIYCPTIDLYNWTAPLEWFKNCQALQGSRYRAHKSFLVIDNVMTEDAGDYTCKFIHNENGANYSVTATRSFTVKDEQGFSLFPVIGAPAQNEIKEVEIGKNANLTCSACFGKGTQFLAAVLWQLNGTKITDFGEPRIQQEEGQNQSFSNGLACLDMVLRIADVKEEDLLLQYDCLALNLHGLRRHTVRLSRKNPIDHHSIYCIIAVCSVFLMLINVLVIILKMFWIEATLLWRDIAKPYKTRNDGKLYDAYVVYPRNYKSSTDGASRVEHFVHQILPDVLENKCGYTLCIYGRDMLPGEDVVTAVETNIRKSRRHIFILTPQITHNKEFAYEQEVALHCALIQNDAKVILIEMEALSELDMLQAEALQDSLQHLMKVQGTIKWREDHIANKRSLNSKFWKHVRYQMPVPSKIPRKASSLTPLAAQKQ
# Numbers without * were called inactive; i = inactive; ! = not confirmed by another sample. Many of the other results were omitted from the sample, so hits are more common in it than they were.
SMILES,ST2 IL33 inh
CCOC(=O)C1(CCOc2ccccc2)CCN(Cc2cccc(C)n2)CC1,83%*
CCN(CC)C(=O)c1cc2c(=O)n3ccccc3nc2n1C,i
COc1ccc(C(=O)Nc2ccc(Cl)c(-c3nc4ncccc4o3)c2)cc1OC,i
COc1cccc(C2C3=C(CCCC3=O)Nc3nc(SCc4ccccc4Cl)nn32)c1 (configuration not stated),i
O=C(NC1CCN(c2ccc(F)cc2)CC1)c1ccc2nc(C3CC3)oc2c1,i
CCOC(=O)c1c(NC(=O)c2cc(Cl)ccc2OC)sc2c1CCC2,i
O=C1Nc2ccccc2/C1=C\c1c(Cl)cccc1Cl,i
O=C(c1ccc(S(=O)(=O)N2CCCCC2)cc1)N1CCN=C1SCc1cccc(Cl)c1,i
Cc1cc(C)nc(NC(=O)CCCC(=O)O)c1,i
COc1ccc2cc(S(=O)(=O)N3CCN(C)CC3)ccc2c1,i
CC(C)(C)C1CCC2(CC1)SCC(=O)N2c1ccc(Cl)cc1 (configuration not stated),36%*
COc1ccc(C2(CNC(=O)c3ccc([N+](=O)[O-])cc3)CCCC2)cc1,i
CCCCc1cc(C[C@H]2CNCC[C@H]2CC(=O)N2CCc3cc(OC)c(OC)cc3C2)no1,i
COc1cc(F)ccc1-c1c(-c2ccccc2)ncn1CCCn1cncn1,i
CC(C)(C)c1cc(CN2CCOC(CCc3ccccc3)C2)[nH]n1 (configuration not stated),i
CCCOc1ccc(C(O)=C2C(=O)C(=O)N(c3nccs3)C2c2cccs2)cc1 (configuration not stated),i
OCC1(O)CCN(c2cccc(C(F)(F)F)n2)CC1,i
COc1cc(/C=C2\C(=O)N(c3ccccc3)N=C2C)ccc1OCc1ccc(F)cc1,i
COc1cccc2c1ncc1c(=O)n3c(C)cccc3nc12,i
COc1ccc(CN2CCCC(CNC(=O)c3cccs3)C2)c(F)c1 (configuration not stated),i
CN=C1S/C(=C\c2cn(CC(=O)O)c3ccccc23)C(=O)N1C,i
Cc1cc2cccc(C(=O)NCC3(O)CCCNCC3)c2o1 (configuration not stated),i
COc1ccc(S(=O)(=O)N=C2C=C(Nc3ccccc3OC)C(=O)c3ccccc32)cc1,94%*
Cc1ccc(-c2csc(NC(=O)CN3C(=O)CCC3=O)n2)cc1C,i
CCc1ccc(NC(=O)c2noc3c2CC(C(C)(C)C)CC3)cc1 (configuration not stated),53%*
SMILES,ST2 IL33 inh
Cc1c(Cl)cccc1N1C(=O)CSC1c1ccc([N+](=O)[O-])cc1 (configuration not stated),i
O=C(NCc1nnc2n1CCCC2)c1ccc(C2CCCO2)s1 (configuration not stated),i
CNC(=O)CN1C(=O)/C(=C/c2ccccc2F)Sc2ccccc21,i
CC(C)C[C@H]1CN(C(=O)c2coc3ccccc23)CC[C@@]1(C)O,i
CCOc1ccc(S(=O)(=O)Nc2ccc3oc4c(c3c2)C(=O)CC(C)(C)C4)cc1,i
Cc1ccc(NC2CCCN(C(=O)c3cc(=O)c4ccccc4o3)C2)cc1C (configuration not stated),i
CCOc1ccc2nc(Nc3nc4c(c(=O)[nH]3)CCC4)nc(C)c2c1,31%*
O=C(Nc1ccc(F)cc1)c1cc2cc3ccc(Cl)cc3nc2o1,37%*!
COc1ccc(C2C(C(N)=O)=C(C)Nc3nc(SCc4ccccc4)nn32)cc1OC (configuration not stated),i
CCCc1n[nH]c(=O)n1[C@@H](CC)c1ccccc1,i
CC(C)(C)C1CCc2c(sc3nc(CCC(=O)O)[nH]c(=O)c23)C1 (configuration not stated),i
CC(=O)N(c1ccc2oc(=O)sc2c1)S(=O)(=O)c1ccc(Br)cc1,i
Cc1ccc(Cl)cc1NC(=O)c1cc2c(=O)n3cccc(C)c3nc2s1,i
O=C(NCCN1CCOCC1)Nc1ccc(Cl)cc1,i
CC(=O)Nc1ccccc1/C=C/c1ccc2c(C)ccc(O)c2n1,i
CCN1/C(=C/C=c2/sc3nc4ccccc4n3c2=O)C=Cc2ccccc21,43%*
Cn1c(CN2C[C@H](O)C[C@H]2c2nc(-c3ccncc3)no2)nc2ccccc21,i
COCCCNC(=O)C1CCN(S(=O)(=O)c2ccc(OC)cc2)CC1,i
NS(=O)(=O)c1cc(C(=O)Nc2ccccc2F)c(Cl)cc1Cl,i
O=S1(=O)N=C(Nc2cccc(O)c2)c2ccccc21,i
O=C(C1CC1)N1CCc2cc(Br)cc(S(=O)(=O)NCc3ccc4c(c3)OCO4)c21,32%*
O=C(Nc1ccc([N+](=O)[O-])cc1)c1cc(I)ccc1Cl,i
Cc1ccc(N=Cc2nc(-c3ccccc3F)oc2O)c(C)c1,33%*
COc1ccc(-c2ncc(CN3CCCC(Nc4ccc(F)cc4)C3)cn2)cc1 (configuration not stated),i
CCOc1cc(C(=O)Nc2cc(-c3nc4ncccc4o3)ccc2C)cc(OCC)c1OCC,37%*
SMILES,ST2 IL33 inh
N=C1S/C(=C\c2ccccc2F)C(=O)N1c1ccc2c(c1)OCO2,i
COc1cc(C(=O)Nc2ccccc2-c2ccccc2)cc(OC)c1OC,i
O=c1cc2cc(O)[nH]c(=O)c2c(O)[nH]1,47%*
Nc1cccc2c1C(=O)N(c1ccc(O)cc1)C2=O,i
COc1ccc(C2(CNCC(N)=O)CCCC2)cc1OC,i
O=C(c1sc2cc(F)ccc2c1Cl)N1CCc2ccccc2C1,i
COc1ccc(/C=C(\C#N)[N+](=O)[O-])cc1,i
COc1cc(C(=O)Nc2cccc(C(F)(F)F)c2)cc(OC)c1OC,i
CN(C)c1ccc(CN2CCN(c3ccc([N+](=O)[O-])cc3)CC2)cc1,51%*
O=C(Nc1ccccc1I)c1ccc(Cl)cc1[N+](=O)[O-],30%*
COc1ccccc1NC1=CC(=NS(=O)(=O)c2ccc(C)cc2)c2ccccc2C1=O,94%*
Cc1ccc(NC(=O)CC(C)C)c([N+](=O)[O-])c1,i
COc1cccc(CN2CCN(Cc3ccc(OC)c(OC)c3OC)CC2)c1OC,i
O=C(CCCn1cnnn1)N1C[C@H]2CC=CC[C@H]2C1,i
O=C(Nc1cccc(C(F)(F)F)c1)N[C@H]1CO[C@H]2[C@@H]1OC[C@H]2OC(=O)Nc1ccc(Oc2ccccc2)cc1,31%*
COc1ccc(F)c(CN2CCCC(O)(CN(C)Cc3ccco3)C2=O)c1 (configuration not stated),i
Cc1ccc(/C=C2/SC(N3CCC(C)CC3)=NC2=O)o1,30%*
CCOC(=O)c1c(NC(=O)C2CC2c2ccccc2)sc2c1CCCC2 (configuration not stated),i
CCOc1ccc2sc(C=NCCc3ccccn3)c(O)c2c1,i
CCOc1ccc2nc(N=Cc3nc(-c4ccc(Br)cc4)oc3O)sc2c1,i
COc1ccc(-c2noc([C@@H]3C[C@H](NS(=O)(=O)c4cccs4)CN3C)n2)cc1,41%*
CCNc1ncnc2sc3c(c12)CCCC3,i
Cc1cccc(N=Cc2nc(-c3ccc(Cl)cc3)oc2O)n1,i
